We go through four compounds from PubChem BioAssay (EPA / NIEHS).

A short description of test [1]: APR_HepG2_NuclearSize_24hr: Apredica 24-hour HepG2 Assay for Nuclear Size (AID 2282907). Particulars: high-content imaging, actives raise or lower the signal. The gist of the method:
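Nuclear size from Hoechst 33342-stained, formaldehyde-fixed HepG2 nuclei imaged by high-content microscopy, after 24 h dosing at ten concentrations from 0.39 to 200 uM in 0.5% DMSO; gain or loss relative to DMSO baseline.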

Test [2] in a line: APR_HepG2_CellLoss_24hr: Apredica 24-hour HepG2 Assay for Cell Loss (AID 2282908). Particulars: high-content imaging. The method in brief:
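Nuclei stained with Hoechst 33342 after formaldehyde fixation (3.7%) were imaged at 20x to count cells. Exposure lasted 24 hr, at ten concentrations from 0.39 to 200 uM in duplicate, with 0.5% v/v DMSO. Fit bidirectional, relative to DMSO.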

Test [3] is described as follows: APR_HepG2_MicrotubuleCSK_24hr: Apredica 24-hour HepG2 Assay for Microtubule CSK Stabilty (AID 2282909). The following applies: HepG2 microtubule cytoskeleton imaging, actives raise or lower the signal. The gist of the method: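 Fixed HepG2 cells were stained for alpha-tubulin and imaged after 24 hr exposure to ten concentrations spanning 0.39–200 uM in 0.5% DMSO. Signal change was fitted in both directions relative to DMSO; taxol was the positive control.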

Test [4] can be described thus: APR_HepG2_MitoticArrest_24hr: Apredica 24-hour HepG2 Assay for Mitotic Arrest (AID 2282910). Particulars: high-content imaging, actives raise or lower the signal. The gist of the method: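 Treatment lasted 24 hr in the human HepG2 line at 0.39–200 uM, solvent held at 0.5% DMSO. Fixed cells were stained with Hoechst 33342 and anti-phospho-histone H3, imaged at 20x, and analysed by gain- or loss-of-signal fitting against DMSO.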

Test [5] in a line: APR_HepG2_MitoMembPot_24hr: Apredica 24-hour HepG2 Assay for Mitochondrial Membrane Potential (AID 2282911). The following applies: imaging, actives raise or lower the signal. The gist of the method: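 Cells are dosed for 24 hr across 0.39 to 200 uM with solvent held at 0.5% DMSO. They are then stained with 250 nM MitoTracker Red CMXRos for 30 min, fixed in 3.7% formaldehyde and imaged.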

Test [6] can be described thus: APR_HepG2_MitoMass_24hr: Apredica 24-hour HepG2 Assay for Mitochondrial Mass (AID 2282912). Particulars: high-content imaging, actives raise or lower the signal. The method in brief:
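Endpoint is MitoTracker Red CMXRos (250 nM, 30 min, pre-fixation) intensity from 20x high-content imaging, nuclei located by Hoechst. Human HepG2 cells received ten concentrations from 0.39 to 200 uM in 0.5% DMSO for 24 hr, duplicate wells. Bidirectional fit relative to DMSO.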

The nature of test [7]: APR_HepG2_p53Act_24hr: Apredica 24-hour HepG2 Assay for p53 Activation (AID 2282913).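 Further: p53 protein immunofluorescence averaged per cell in HepG2 with Hoechst nuclei.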 The following applies: high-content imaging, actives raise or lower the signal. The method in brief:
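Human HepG2 liver cells; 24 hr cpd treatment, 0.39–200 uM, 0.5% DMSO final. Fixed in 3.7% formaldehyde, permeabilized with 0.5% Triton X-100, stained with anti-p53/Cy5 plus Hoechst 33342. Six images per well at 20x; gain or loss vs DMSO.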

Test [8] is described as follows: APR_HepG2_P-H2AX_72hr: Apredica 72-hour HepG2 Assay for H2AX Phosphorylation (AID 2282916).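 Further: phospho-histone H2A.x immunostain intensity per cell marking DNA damage.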 Particulars: imaging, actives raise or lower the signal. The gist of the method:
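Phospho-histone H2A.x immunofluorescence, multiplexed with Hoechst and c-Jun, quantified by high-content imaging. Compounds applied to HepG2 for 72 h across ten concentrations (0.39–200 uM, 0.5% DMSO), in duplicate; DMSO baseline.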

The nature of test [9]: APR_HepG2_MitoMembPot_72hr: Apredica 72-hour HepG2 Assay for Mitochondrial Membrane Potential (AID 2282917). The following applies: imaging, actives raise or lower the signal. The gist of the method: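 HepG2 cells exposed 72 h to compounds at 0.39–200 uM (0.5% v/v DMSO, duplicates); MitoTracker Red CMXRos 250 nM loaded 30 min before 3.7% formaldehyde fixation, imaged by HCS fluorescence. Bidirectional fit versus DMSO.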

A short description of test [10]: APR_HepG2_MicrotubuleCSK_72hr: Apredica 72-hour HepG2 Assay for Microtubule CSK Stabilty (AID 2282919). The following applies: HepG2 microtubule cytoskeleton, high-content imaging, actives raise or lower the signal. The method in brief: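 Ten-point dosing (0.39–200 uM, 0.5% DMSO) of HepG2 for 72 hr, with taxol as the cytoskeletal positive control. The cells were formaldehyde-fixed and then stained with alpha-tubulin/Cy5 and Hoechst. Imaging at 20x used a −2 um Z offset for tubulin.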

Test [11] is described as follows: APR_HepG2_P-H2AX_24hr: Apredica 24-hour HepG2 Assay for H2AX Phosphorylation (AID 2282920). The following applies: high-content imaging, actives raise or lower the signal. The gist of the method: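 HepG2, 24 hr, cpd 0.39–200 uM (10 conc, duplicate), DMSO 0.5% v/v final. Fix 3.7% formaldehyde, Triton X-100 permeabilize, anti-phospho-H2A.x 1:200 + Hoechst 2 ug/mL. Imaged, bidirectional fit vs DMSO.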

The nature of test [12]: APR_HepG2_StressKinase_72hr: Apredica 72-hour HepG2 Assay for Stress Kinase (AID 2282921). The following applies: HepG2 stress kinase (phospho-c-Jun) imaging, actives raise or lower the signal. The method in brief:
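Stress kinase signal is phospho-c-Jun immunofluorescence (1:500 primary, Cy3 secondary) in fixed, permeabilized human HepG2 cells imaged at 20x. Exposure lasted 72 hr over ten concentrations from 0.39 to 200 uM, 0.5% DMSO, in duplicate. Bidirectional fit versus DMSO.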

A short description of test [13]: APR_HepG2_StressKinase_24hr: Apredica 24-hour HepG2 Assay for Stress Kinase (AID 2282922). Particulars: HepG2 stress kinase (phospho-c-Jun) imaging, actives raise or lower the signal. The method in brief: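 After 24 hr compound treatment (up to 200 uM, final DMSO 0.5% v/v), HepG2 cells are fixed and multiplex-labeled; phospho-c-Jun intensity is captured by high-content fluorescence imaging and analyzed relative to DMSO.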

Test [14] in a line: APR_HepG2_MitoMass_72hr: Apredica 72-hour HepG2 Assay for Mitochondrial Mass (AID 2282924).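 Further: MitoTracker Red CMXRos stain intensity per cell imaged as mitochondrial mass.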 The following applies: high-content imaging, actives raise or lower the signal. The method in brief: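 Steps: treat HepG2 72 hr (0.39–200 uM, duplicate wells); load MitoTracker Red CMXRos, 250 nM, 30 min; fix with 3.7% formaldehyde, permeabilise with 0.5% Triton X-100; capture images, nuclei via Hoechst 33342; fit bidirectionally against DMSO.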

Test [15] in a line: APR_HepG2_NuclearSize_72hr: Apredica 72-hour HepG2 Assay for Nuclear Size (AID 2282925). The following applies: high-content imaging, actives raise or lower the signal. The gist of the method: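 Compounds (0.39–200 uM, final DMSO 0.5%) were applied to HepG2 for 72 hr. Cells were then formaldehyde-fixed, permeabilized and labelled with Hoechst 33342. Nuclear diameter was quantified from six images per well.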

Test [16] can be described thus: APR_HepG2_CellLoss_72hr: Apredica 72-hour HepG2 Assay for Cell Loss (AID 2282915). Particulars: high-content imaging. The method in brief:
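HepG2 cells were exposed for 72 hr to compounds at 0.39–200 uM (ten concentrations, duplicate) in 0.5% v/v final DMSO. Nuclei were stained with Hoechst 33342 after 3.7% formaldehyde fixation, imaged at 20x, and counted; fits bidirectional versus DMSO.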

Test [17] can be described thus: APR_HepG2_p53Act_72hr: Apredica 72-hour HepG2 Assay for p53 Activation (AID 2282923).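 Further: average cellular p53 protein immunofluorescence intensity in HepG2 cells.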 Particulars: high-content imaging, actives raise or lower the signal. The gist of the method: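 After 72 h with compound (ten points, 0.39 to 200 uM, final DMSO 0.5% v/v), fixed HepG2 cells were labelled with sheep anti-p53 and Hoechst 33342 and imaged; gain or loss versus DMSO scored.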

Active and inactive are the calls of the source. How the source made its calls: active means hit-call score of the fitted dose curve at least 0.9, where 1 is the maximum; inactive means score below 0.9.

For the compound `CC(C)(O)C(=O)Nc1ccc([N+](=O)[O-])c(C(F)(F)F)c1`, the call in test [1], in test [2], in test [3], in [4], in test [5] and in [6] was inactive. The compound was classed as inactive in test [7], in [8], in [10], in [11], in test [12] and in [13]. Moreover, the results for the AC50 in test [9], in [14] and in test [15] were 889 nM (active), 652 nM (active) and 522 nM (active), respectively.

On to `COS(=O)(=O)OC`, for which the result in [1], in [2], in test [3], in test [4], in test [5] and in test [6] was inactive. Moreover, the compound was classed as inactive in [7], in test [16], in test [8], in [9], in [10] and in test [11]. The compound was called inactive in [12], in test [13], in test [14] and in test [15].

In the case of `O=S(=O)(O)C(F)(F)C(F)(F)C(F)(F)C(F)(F)C(F)(F)C(F)(F)F`, the call in test [1], in test [2], in [3], in test [4], in test [5] and in [6] was inactive. The compound was classed as inactive in test [7], in test [8], in test [9], in test [10], in [11] and in test [12]. In addition, the outcome in test [13], in [17], in [14] and in test [15] was inactive.

Consider `O=C(NC(=O)c1cc(F)c(F)cc1Cl)Nc1cc(F)ccc1N1CCC(C(=O)O)CC1`, for which the result in [1], in [2], in test [3], in test [4], in [5] and in test [6] was inactive. The compound was classed as inactive in [7], in test [8], in test [9], in [10], in test [11] and in test [12]. Besides, the compound was classed as inactive in test [13], in [14] and in [15].
